Measurements: PubChem BioAssay (NCI)
This is part of a sample that, as a whole, favours compounds with a hit. Of some 79,000 tested, about 15% had one in any assay. Active and inactive are the calls of the source. No stated cut-off is given here; in the data, active means growth inhibition above about 70%; inactive means the rest.

What was measured:
[1] = NCI Yeast Anticancer Drug Screen. Data for the wt1 strain (AID 149);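 further: 0% = growth of vehicle-treated wt1 cultures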; settings: S. cerevisiae wt1 strain (SPY 50644) growth inhibition, hits give high values
Outline: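 Measured: growth of wt1 yeast under compound versus vehicle treatment, reported as inhibition.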

[2] = NCI Yeast Anticancer Drug Screen. Data for the rad50EPP+ strain (AID 151);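 further: 0% = growth of vehicle-treated control cultures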; settings: S. cerevisiae rad50 mutant strain, hits give high values
Outline: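 In this screen, rad50EPP+ yeast were exposed to compounds. Growth inhibition was scored against vehicle-treated controls.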

[3] = NCI Yeast Anticancer Drug Screen. Data for the mgt1 strain (AID 153); settings: S. cerevisiae mgt1 mutant growth inhibition, hits give high values
Outline: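 mgt1 strain exposed; growth vs vehicle control recorded as inhibition.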

[4] = NCI Yeast Anticancer Drug Screen. Data for the rad50 strain (AID 155);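 further: 0% = growth of vehicle-only cultures of the same strain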; settings: S. cerevisiae rad50 strain growth inhibition, hits give high values
Outline: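 Growth of the mutant yeast was measured after compound exposure and referenced to vehicle-treated cultures.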

[5] = NCI Yeast Anticancer Drug Screen. Data for the mec2-1 strain (AID 157); settings: S. cerevisiae mec2-1 strain, hits give high values
Outline: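 Vehicle-treated cultures served as reference for growth inhibition of compound-exposed mec2-1 yeast.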

[6] = NCI Yeast Anticancer Drug Screen. Data for the rad14 strain (AID 159);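 further: 0% = growth of vehicle-treated control cultures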; settings: S. cerevisiae rad14 strain growth inhibition, hits give high values
Outline: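 Here, inhibition of yeast growth was measured after compound exposure, using a strain with a genetic defect in DNA damage repair and vehicle-treated cultures as the reference.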

[7] = NCI Yeast Anticancer Drug Screen. Data for the sgs1 mgt1 strain (AID 161);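 further: 0% = growth of cultures given vehicle only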; settings: S. cerevisiae sgs1 mgt1 strain, hits give high values
Outline: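 Mutant yeast exposed to compound; growth scored against vehicle-only wells.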

[8] = NCI Yeast Anticancer Drug Screen. Data for the CLN2oe strain (AID 163);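 further: 0% = growth of vehicle-only control cultures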; settings: S. cerevisiae CLN2oe strain, hits give high values
Outline: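 Inhibition relative to vehicle-treated yeast is reported. Cells: strain with genetic alteration in cell-cycle control, grown with compound.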

[9] = NCI Yeast Anticancer Drug Screen. Data for the cln2 rad14 strain (AID 165);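 further: 0% = growth equal to vehicle treated cultures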; settings: S. cerevisiae cln2 rad14 strain, hits give high values
Outline: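 Each compound was tested on cln2 rad14 yeast. Inhibition of growth was calculated against vehicle-exposed controls.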

[10] = NCI Yeast Anticancer Drug Screen. Data for the bub3 strain (AID 167); settings: S. cerevisiae bub3 mutant strain, hits give high values
Outline: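 Whole-cell yeast assay. The mutant strain was incubated with compounds, and growth inhibition was determined by comparison with vehicle-treated cells.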

[11] = NCI Yeast Anticancer Drug Screen. Data for the wt2 strain (AID 169);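 further: 0% = growth of vehicle-treated yeast cultures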; settings: S. cerevisiae wt2 strain growth inhibition, hits give high values
Outline: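 Inhibition of yeast growth was determined after compound treatment, normalised to controls receiving only vehicle.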

[12] = NCI Yeast Anticancer Drug Screen. Data for the mlh1 strain (AID 171);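 further: 0% = growth of vehicle-treated control cultures of the same strain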; settings: S. cerevisiae mlh1 strain growth inhibition, hits give high values
Outline: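 Vehicle-normalised growth inhibition of a repair- or checkpoint-altered yeast strain following compound treatment.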

[13] = NCI Yeast Anticancer Drug Screen. Data for the sgs1 strain (AID 173);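 further: 0% = growth of vehicle-only control cultures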; settings: S. cerevisiae sgs1 mutant, hits give high values
Outline: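 Screen format: yeast with repair or checkpoint alterations, compound exposure, growth read relative to vehicle.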

[14] = NCI Yeast Anticancer Drug Screen. Data for the mlh1 rad18 strain (AID 175); settings: S. cerevisiae mlh1 rad18 strain growth inhibition, hits give high values
Outline: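 Vehicle-treated cultures served as the reference for growth inhibition in a yeast strain carrying DNA damage repair alterations exposed to each compound.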

[15] = NCI Yeast Anticancer Drug Screen. Data for the rad18 strain (AID 177); settings: S. cerevisiae rad18 mutant growth inhibition, hits give high values
Outline: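 Test articles were incubated with altered yeast defective in DNA damage repair. Results are given as inhibition of growth versus vehicle.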

[16] = at 5.0 µM (retest, dose inferred, filed as 0.5)
[17] = at 50.0 µM (retest, dose inferred, filed as 5.0)

Measured: growth inhibition

Cc1ccc(C(C)C)c(C(=C2C=CC(=[N+](C)C)C=C2)c2c(C(C)C)ccc(C)c2O)c1O
active: [1]; at 11.0 µM 98% | [1]; at 33.0 µM 95% | [1]; at 100.0 µM 86% | [3]; at 11.0 µM 98% | [3]; at 33.0 µM 94% | [3]; at 100.0 µM 85% | [4]; [16] 84% | [4]; at 11.0 µM 97% | [4]; at 33.0 µM 93% | [4]; [17] 93% | [4]; at 50.0 µM 96.7% | [4]; at 100.0 µM 81% | [5]; at 11.0 µM 98% | [5]; at 33.0 µM 96% | [5]; [17] 96% | [5]; at 50.0 µM 97.5% | [5]; at 100.0 µM 88% | [6]; at 11.0 µM 98% | [6]; at 33.0 µM 94% | [6]; at 100.0 µM 85% | [7]; [17] 96% | [7]; at 50.0 µM 97.3% | [8]; at 11.0 µM 97% | [8]; at 33.0 µM 93% | [8]; at 100.0 µM 75% | [9]; [17] 94% | [9]; at 50.0 µM 95.2% | [10]; at 11.0 µM 97% | [10]; at 33.0 µM 93% | [10]; [17] 97% | [10]; at 50.0 µM 95.3% | [10]; at 100.0 µM 81% | [11]; at 11.0 µM 97% | [11]; at 33.0 µM 94% | [11]; at 100.0 µM 83% | [12]; at 11.0 µM 97% | [12]; at 33.0 µM 96% | [12]; at 100.0 µM 84% | [13]; at 11.0 µM 97% | [13]; at 33.0 µM 94% | [13]; at 100.0 µM 82% | [14]; [17] 94% | [14]; at 50.0 µM 96.9% | [15]; at 11.0 µM 98% | [15]; at 33.0 µM 95% | [15]; at 100.0 µM 80%
inactive: [1]; at 1.2 µM 1% | [1]; at 3.7 µM -2% | [2]; at 1.2 µM -1% | [2]; at 3.7 µM 1% | [2]; at 11.0 µM -1% | [2]; at 33.0 µM -3% | [2]; at 100.0 µM -8% | [3]; at 1.2 µM -2% | [3]; at 3.7 µM 0% | [4]; at 1.2 µM 4% | [4]; at 3.7 µM 16% | [5]; at 1.2 µM -1% | [5]; at 3.7 µM 16% | [5]; [16] 53% | [6]; at 1.2 µM 1% | [6]; at 3.7 µM 19% | [7]; [16] 66% | [8]; at 1.2 µM 2% | [8]; at 3.7 µM 26% | [9]; [16] 51% | [10]; at 1.2 µM 3% | [10]; at 3.7 µM 8% | [10]; [16] 35% | [11]; at 1.2 µM 1% | [11]; at 3.7 µM -1% | [12]; at 1.2 µM 0% | [12]; at 3.7 µM 8% | [13]; at 1.2 µM 0% | [13]; at 3.7 µM 14% | [14]; [16] 63% | [15]; at 1.2 µM -2% | [15]; at 3.7 µM 25%
